Assay results published in PubChem BioAssay (NCATS).
Records with an inconclusive call do not appear. Unmarked numbers belong to inactive results. Active and inactive are the calls of the source. The call rests on the fitted dose curve; in most records, active means well fitted inhibition curve with a large enough effect; inconclusive means small, poorly fitted or top-dose-only effect; inactive means flat fitted curve, though single readings scatter.

Experiments:
Test in all cases: Cytotoxic Profiling of Annotated Libraries Using Quantitative High-Throughput Screening (AID 1296008); further: nearly all actives have a fitted effect of over 60% in size
Details in all cases: Five cell lines viability, CellTiter-Glo ATP luminescence, 48-72 h; max response: active compounds read low
HaCat = system: HaCat
Summary of the method: (§1)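 Compounds were pin-transferred onto cells and incubated 48 or 72 hr at 37 degree Celsius, 95% humidity. CellTiter-Glo was added, plates sat 10 min at room temperature, then ATP-coupled luminescence was imaged as the viability read-out.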

KB-3-1 = system: KB-3-1
Summary of the method: as §1

NIH3T3 = system: NIH3T3
Summary of the method: as §1
On the % scale 0 is the no-effect control and ±100 the full control effect; potency means the concentration at half of the fitted maximal effect.

NC(=O)c1ccccc1Nc1ccnc(Nc2cccc(O)c2)n1
Potency (HaCat): 5.8 µM (active)
Potency (KB-3-1): 8.2 µM (active)
Potency (NIH3T3): 7.31 µM (active)

O=S(=O)(Nc1ccccc1N1CCCCC1)c1ccc(Cl)s1
max response (HaCat): -19.5%
max response (KB-3-1): -15.2%
max response (NIH3T3): -6.22%

Nc1ncnc2c1c(-c1ccc(Cl)cc1)nn2-c1cccc(-c2cnnn2Cc2cccc(-c3ccccc3)c2)c1
max response (HaCat): -3.38%
max response (KB-3-1): -15.9%

c1cc(NC2CCNCC2)nc(-c2cnc3ccccn23)c1
Potency (HaCat): 3.66 µM (active)
Potency (KB-3-1): 3.26 µM (active)
Potency (NIH3T3): 5.8 µM (active)

C=CC(C)(C)C12CC3C(=O)N4C(CC5(C(C)(C)C=C)c6ccccc6NC45)C(=O)N3C1Nc1ccccc12 (configuration not stated)
Potency (HaCat): 11.2 µM (active)
max response (KB-3-1): 3.74%
max response (NIH3T3): 1.64%

C=C1/C(=C/C=C2\CCC[C@@]3(C)C2CCC3[C@H](C)/C=C/[C@@H](O)C2CC2)C[C@@H](O)C[C@@H]1O (some centres not stated)
max response (HaCat): -20.3%
max response (KB-3-1): -9.38%
max response (NIH3T3): -32.1%

CC1CCC(=O)CC(SCC(O)C(=O)O)CCC(=O)O1 (configuration not stated)
max response (HaCat): -8.22%
max response (KB-3-1): -25.6%
max response (NIH3T3): -15.1%

COc1ccc(S(=O)(=O)n2cnc3cc(C)c(C)cc32)cc1
max response (HaCat): -14.6%
max response (KB-3-1): -13.8%

C=C1C(=O)OC2/C=C(\CO)CC/C=C(\C=O)C(OC)C(OC(=O)C(C)CC)C12 (configuration not stated)
max response (HaCat): -18%
outcome (KB-3-1): inactive

CC(=O)OC1C(O)CC2(C)C(CCC3(C)C2CC=C2C4C5(CCC(CO[C@@H]6O[C@H](CO)[C@@H](O)[C@H](O)[C@H]6O)(OC5=O)C4(C)O)C(O)CC23C)C1(C)C (some centres not stated)
max response (HaCat): -8.16%
outcome (KB-3-1): inactive
max response (NIH3T3): 2.97%
